A selection: hits, their analogues and other compounds. The true share with any hit is near 3%.
PLK1 PBD block: PLK1 (human) polo-box domain binding inhibition; P53350; Plk1 PBD binding of FITC phosphopeptide, fluorescence polarization; Potency, µM, inactives show max response, negative = inhibition, hits mostly inhibitors; 2.8% of 360,000 active; AID 720504; note: series mostly up to about 57 µM; nearly all actives have a fitted effect of over 65% in size
VDR inhibitor: vitamin D3 receptor (human) inhibition; P11473; VDR-SRC2-3 peptide fluorescence polarization, 2 h; Potency, µM, without a hit: max response, negative = inhibition, usual class: inhibitors; 0.93% of 400,000 active; AID 504847
Target sequence (P11473 whole entry, looked up): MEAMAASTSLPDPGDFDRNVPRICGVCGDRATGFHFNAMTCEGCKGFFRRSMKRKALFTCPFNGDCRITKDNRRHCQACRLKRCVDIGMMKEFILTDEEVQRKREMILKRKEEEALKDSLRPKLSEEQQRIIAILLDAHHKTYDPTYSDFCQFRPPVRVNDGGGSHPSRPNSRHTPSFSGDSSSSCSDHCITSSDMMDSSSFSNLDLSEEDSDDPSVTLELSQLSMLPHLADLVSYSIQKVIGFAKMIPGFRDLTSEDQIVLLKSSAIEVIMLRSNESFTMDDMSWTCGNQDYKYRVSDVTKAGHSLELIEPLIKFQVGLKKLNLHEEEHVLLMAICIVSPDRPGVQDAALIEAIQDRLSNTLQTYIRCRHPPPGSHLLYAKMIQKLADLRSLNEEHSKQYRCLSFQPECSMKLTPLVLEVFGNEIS
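Reagent solutions, kept cold and dark, are dispensed first; compounds are then pinned in at 23 nl, plates briefly spun, and incubated 2 h at ambient temperature. Inhibition of VDR–SRC2-3 peptide binding is read by fluorescence polarization.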
GCN5L2 inh: blocks human GCN5L2 histone acetyltransferase; Q92830; GCN5L2 HAT assay, ThioGlo1 CoA-SH fluorescence; Potency, µM (highest dose often 58.9 µM), inactives show top-dose activity change, negative = inhibition, actives largely listed as inhibitors; 0.21% of 390,000 active; AID 504327
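GCN5L2 (20 nM) in 50mM HEPES pH 7.5, 0.1mM EDTA, 0.01% Tween-20 preincubated 15 min with compounds at room temperature. Reaction started with H3(1-25) 75uM, acetyl-CoA 70uM, ThioGlo1 50uM; CoA-thiol fluorescence (Ex340/Em540) read at 0 and 20 min.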
ALOX12 inh: blocks human arachidonate 12S-lipoxygenase | 1.1% of 580,000 active | AID 1671190 | purified 12hLO, xylenol orange hydroperoxide absorbance | Potency, µM (titrated, usually from 108 µM), inactives show at the top dose activity change, negative = inhibition, most hits filed as inhibitors
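Hydroperoxide product was detected by ferrous iron/xylenol orange as the 573 to 405 nm absorbance ratio. Arachidonic acid at 40 uM (final) was turned over for 30 min at room temperature by 150 nM human 12hLO, pH 7.0 Hepes buffer, after 15 min compound preincubation.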
An asterisk follows results filed as active; u = inconclusive; x = no result given; ! = a repeat was not active; [ ] = remark or other dose. Calls come from the whole dose curve; as a rule, active = well fitted curve in the direction sought with a large enough effect; inconclusive = small, poorly fitted or top-dose-only effect, or another doubt; inactive = no such curve, though single readings can be large; an effect the other way counts as inactive or inconclusive. % is set by controls: 0 for no effect and ±100 for the full control effect; potency is the fitted concentration of half-maximal effect.

SMILES	PLK1 PBD block	VDR inhibitor	GCN5L2 inh	ALOX12 inh
N#C/C(=N\Nc1cccc([N+](=O)[O-])c1)C(=O)c1ccc(Br)cc1	30µM*	-26%	u	40µM*
COc1cc(/C=C2\CCCc3c2nc2ccccc2c3C(=O)O)cc(Br)c1O	-6%	-1%	-6%	50µM*
Cc1ccc2nc(NC(=O)Cn3c(=O)oc4ccccc43)sc2c1	x	x	x	-22%
CN(C)C(=O)c1ccc(-c2nccc(NCc3cccs3)n2)cc1	x	45µM*	u	u
N#Cc1ccc(COC(=O)c2cc(-c3ccccc3)c(N3CCOCC3)s2)cc1	x	x	x	7%
C=CCC1C=C(Cc2ccccc2)CC(CC=C)N1 (stereo not given)	-13%	-7%	1%	-7%
COc1ccccc1NC(=O)c1cc(-c2ccc(C)o2)nc2ccccc12	-13%	-6%	0%	u
COc1ccc(CCNC(=O)CN(c2ccc(Br)c(C)c2)S(C)(=O)=O)cc1OC	x	x	x	-6%
CCc1ccc(S(=O)(=O)NC(=S)Nc2ccccc2)cc1	27µM*	u	-3%	45µM*
c1ccc(-c2csc(Nc3cccnc3)n2)nc1	-6%	1%	1%	28%
FC(F)(F)Sc1ccc(NC(=S)NCc2ccccc2)cc1	4%	-15%	-8%	40µM*
Cc1cc(Br)cnc1NC(=S)Nc1ccc(F)cc1F	-12%	-13%	-6%	14µM*
Cc1ccc(-n2nnc(C(=O)Nc3nccs3)c2C)cc1C	x	x	x	9%
CC1CCCCC1NC(=O)CSc1nncn1N (stereo not given)	21µM*	-7%	-4%	3%
Nc1c(S(=O)(=O)O)cc(Nc2ccc(Nc3nc(Cl)nc(Nc4ccc(S(=O)(=O)O)cc4)n3)c(S(=O)(=O)O)c2)c2c1C(=O)c1ccccc1C2=O	x	u	20µM*	x
Cc1ccc(-n2c(=O)[nH]c3sc4c(c3c2=O)CCCC4)cc1	x	-17%	-9%	u
O=C(N/N=C/c1ccc2c(c1)OCO2)c1ccccn1	-8%	-7%	-8%	3%[57.4 µM]
Cc1ccc([C@H]2N[C@]3(CCCN(Cc4ccc(C(F)(F)F)cc4)C3=O)[C@H]3C(=O)N(Cc4ccccc4)C(=O)[C@@H]23)cc1	5%	x	x	u
CC(C)N(CC#CCC1(O)c2ccccc2-c2ccccc21)CCO	-5%	-4%	-5%	7.9µM*
COc1ccc2nc(SCC(=O)NCc3ccc(OC)c(OC)c3)[nH]c2c1	u	u	-7%	0%
Cc1cc(C(=O)CCC(=O)NC2CCCCC2)c(C)s1	x	x	x	52%
CC(C)(C)CC(C)(C)SSc1n[nH]c(=S)s1	27µM*	u	x	35µM*
CC1CCCCN1C(=O)CN1CCC(c2cc3ccccc3[nH]2)CC1 (stereo not given)	x	x	x	0%
COc1ccc(-c2cc(-c3cccnc3)c3cncn3c2)cc1OC	x	x	x	40%[176 µM]
Cc1ccc(-n2c(CNc3cccc(Cl)c3)n[nH]c2=S)cc1	-16%	-9%	-12%	u
SMILES	PLK1 PBD block	VDR inhibitor	GCN5L2 inh	ALOX12 inh
Cc1ccc(C2=NS(=O)(=O)N(C)C(C(=O)N3CCOCC3)=C2)cc1	6%	1%	10µM*	-2%
COc1ccc(CN2CCCC(C(=O)N3CCCCC3)C2)c(OC)c1 (stereo not given)	30µM*	u	-3%	x
Cc1cc(NC(=O)CSc2nnc(C3COc4ccccc4O3)n2N)no1 (stereo not given)	7.5µM*	u	-11%	2%
CCC(C)Sc1ccc(-c2nc3cc(C)ccn3c2NC2CCCCC2)cc1 (stereo not given)	1%	-9%	-24%	35µM*!
CCc1c(C)sc(NC(=O)OC)c1C#N	x	x	x	25µM*
CNC(=O)NC(=O)C(C)NC(C)c1ccc(Cl)cc1 (stereo not given)	x	x	x	-13%
COc1ccc(Br)cc1/C=C/C(=O)Nc1ccc2ccccc2c1	1%	-4%	-6%	-8%
COc1c(CNCC(O)COc2ccccc2)c(C(C)C)nn1C (stereo not given)	x	x	x	0%
O=C(Cc1cccs1)NC1C(=O)N2C(C(=O)[O-])=C(C[n+]3ccccc3)CSC12 (stereo not given)	x	25µM*	u	x
COc1cccc(Nc2nc3ccccc3nc2NS(=O)(=O)c2cccc3nsnc23)c1	x	x	x	-15%
Cc1cc(NC(=O)c2cc(-c3ccccc3Cl)nc3ccccc23)no1	-14%	12%	-26%	0%
